mHTT CaM bind – mutant huntingtin-calmodulin interaction inhibitors – biochemical, AlphaScreen, primary screen. P42858. AlphaScreen His-mHTT/GST-CaM binding, luminescence. inhibition, % at 15 µM. actives 3.6% (n = 190,000);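 note: 0% = both proteins with DMSO and 100% = one protein alone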
Pf apPOL block – Pf-apPOL inhibitors, biochemical, fluorescence; actives 0.25% (n = 210,000); AID 1794808, 2022; Plasmodium falciparum apicoplast DNA polymerase (apPOL); inhibition, % at 10 µM; Recombinant Pf-apPOL, molecular beacon fluorescence, 1.5 h
The depositor's hits bear a star; i = inactive; x = no result shown. Sampled rows, rich in hits. Any-hit rate of the full collection: about 3.6%. Cut-off read from the data, not from the text of the source: active = inhibition above about 50%; inactive = the rest.

SMILES	mHTT CaM bind	Pf apPOL block
COc1cccc(/C=C2\CCC3=C2OC(N)=C(C#N)C3c2cccc(OC)c2)c1 (centres undefined)	78.0*	-0.9
c1ccc(Nc2nc(-c3ccccn3)cs2)nc1	100.2*	-0.5
Cc1cccc(N2CCN(C(=O)/C=C3\Sc4ccccc4NC3=O)CC2C)c1 (centres undefined)	28.0	3.9
Cc1oc(-c2ccc(Cl)cc2)cc1C(=O)N1CCc2[nH]c3ccc(F)cc3c2C1	x	-0.2
CCCCC[C@H](C)N1C[C@H](COCc2ccccc2)Oc2cc(N3CCC[C@@H]3CO)ccc2S1(=O)=O	26.2	-12.1
CCn1ccc2oc(C)c(C(=O)N3CCN(C4CCCCC4)CC3)c2c1=O	18.3	1.3
Cn1nc(COCc2ccccc2)c2c1CCN(S(=O)(=O)c1ccc(F)cc1)C2	29.8	1.6
COc1cc(C(=O)n2c(C)nc3ccccc32)cc(OC)c1OC	89.2*	-11.8
Cc1cccc(C2CC(c3ccc(Br)cc3)Nc3nc(N)nn32)c1 (centres undefined)	54.9*	0.5
O=C(CN1C(=O)C(c2ccccc2)=NC12CCCCC2)Nc1ccc(F)c(F)c1	100.0*	-11.9
CN(CCNC(=O)c1ccc(-c2ccnc(N3CCCC3)n2)cc1)C1CCCCC1	17.6	5.8
O=C(CC(=NNc1ccc([N+](=O)[O-])cc1)C(F)(F)F)C(F)(F)F	x	-17.7
COc1ccccc1CN1COc2ccc3c(c2C1)OC(=Cc1ccco1)C3=O	18.4	-19.8
CC1OC(Nc2ccc(Cl)cc2[N+](=O)[O-])C(O)C(O)C1O (centres undefined)	-2.0	-1.3
Cc1c(Cl)cccc1NC(=O)Cn1ccc2c(=O)[nH]ccc21	15.2	14.1
CCN1c2cc(C)ccc2-n2cccc2C12CCN(C(=O)NC1CCCC1)CC2	71.7*	-6.3
COc1ccc(S(=O)(=O)Nc2ccc(Nc3ccccc3)cc2)cc1	89.2*	1.3
O=C(O)c1cccc2c1NC(c1cccc(Br)c1)C1CC=CC21 (centres undefined)	92.0*	3.3
Cc1ccc(OCc2nc3ccccc3n2C(C)C)cc1	-17.0	-1.9
O=C(NCc1cccnc1)c1c(O)c2cccc3c2n(c1=O)CC3	10.0	-0.3
N/C(=N\OCc1ccc(F)cc1Cl)c1nonc1N	i	-3.5
Cc1cccc(NC(=O)N2CCC3(CC2)Nc2cc(F)ccc2-n2cccc23)c1C	39.7	-3.4
Nc1ccc(C(=O)c2ccc(N)c(N)c2)cc1N	10.4	-11.2
C=CCNC(=O)C1Cc2ccccc2N2CCN(c3cc(Cl)ccc3OC)CC12 (centres undefined)	54.9*	0.7
N#CC1=C(N)N(c2ccc(Cl)cc2)C2=C(C(=O)CCC2)C1c1cccnc1 (centres undefined)	1.0	-0.8
SMILES	mHTT CaM bind	Pf apPOL block
O=C(c1ccc([N+](=O)[O-])cc1)N1CCN(Cc2c[nH]c3ccccc23)CC1	20.5	-1.8
CC(=O)NC(c1ccc(Cl)cc1)c1cc([N+](=O)[O-])c2cccnc2c1O (centres undefined)	100.0*	-46.6
Cc1cccc(NCN2C(=O)C3CC=CCC3C2=O)c1 (centres undefined)	11.0	-3.3
Cc1cc2c(c(C)c1Br)C(c1ccc3c(c1)OCO3)CC(=O)O2 (centres undefined)	1.1	-2.2
O=C(CCSc1ccccc1)N1CC(c2nc(-c3cccc(Cl)c3)no2)C1	66.8*	-19.4
Cc1ccc(S(=O)(=O)N2CCC(n3c(-c4ccco4)nc4cccnc43)C2)cc1 (centres undefined)	13.9	-3.5
Cc1nc(C)c(-c2ccc(SCC(=O)c3ccc([N+](=O)[O-])cc3)nn2)s1	20.9	2.2
CCOc1ccccc1NC(=O)c1c(NCc2ccccn2)sc2c1CCC2	58.0*	-10.2
O=C(Nc1ccc(F)cc1)C1CCCN(C(=O)c2ccccc2Cl)C1 (centres undefined)	36.3	-9.0
Cc1ccc(O)c(C2=NCCNC(C(F)(F)C(F)F)=C2)c1	7.0	58.6*
CCN1c2cc(C)ccc2-n2cccc2C12CCN(C(=O)Nc1ccccc1Cl)CC2	26.4	0.8
CC1(C)Cc2c(sc3nc(Nc4ccccc4)n(N)c(=O)c23)CO1	53.4*	-6.0
c1cnc(-c2n[nH]c(C3CCN(CC4CCCCC4)CC3)n2)cn1	-1.0	-5.4
COc1ccc(OC)c(C2C3=C(CCCC3=O)Nc3ccc4ncccc4c32)c1 (centres undefined)	1.0	-3.9
CCC(Sc1nc2n[nH]c(C)c2c(=N)n1-c1ccc(C)cc1)C(=O)N1CCCC1 (centres undefined)	54.0*	-2.0
CC(=O)c1ccc(NC(=O)c2cc3nc(-c4ccc5c(c4)OCO5)cc(C(F)(F)F)n3n2)cc1	5.0	-34.7
Cc1cc2c(c(=O)o1)C(c1ccc3c(c1)OCO3)C(C#N)=C(N)O2 (centres undefined)	-1.0	1.1
Cc1ccc(N=C(NN)c2ccc3ccccc3n2)cc1	44.6	1.7
COc1cc(C2CC(=O)Oc3c(C(C)C)ccc(C)c32)cc(OC)c1OC (centres undefined)	-8.6	-4.7
O=C(CN1C(=O)C(c2ccc(F)cc2)=NC12CCCCC2)Nc1ccc(F)cc1	11.7	-5.5
CC(C)c1cc(C2CCCN2C(=O)Nc2ccccc2Br)no1 (centres undefined)	-12.6	0.8
CC(=O)Nc1ccc(CNc2ccc3c(c2)CCC3)cc1	38.8	3.8
O=C(NCc1ccc(Cl)cc1)c1nc(-c2ccncc2)cs1	65.9*	-2.0
CCC(C)NS(=O)(=O)c1cc(Br)cc2c1N(C(=O)C1CC1)CC2 (centres undefined)	10.0	-3.1
COc1ccccc1NC(=O)CN(C)S(=O)(=O)c1ccc2[nH]c3c(c2c1)CCCC3	46.3	-1.1
SMILES	mHTT CaM bind	Pf apPOL block
C=CCNC(=O)C(=O)NCC1CCCO1 (centres undefined)	-3.5	8.0
CCN1CCN(c2ncc3c(n2)CCN(Cc2ccccc2F)C3)CC1	56.3*	-3.1
CN(C)c1ccc(C(=O)NN=Cc2ccc(N(C)C)cc2Cl)cc1	x	-3.0
COc1cc(OC)cc(C2=Cc3ccccc3C(CC(=O)c3ccco3)N2c2ccc(-c3cncnc3)cc2)c1 (centres undefined)	97.3*	-6.1
CCN1CCn2cc(C(=O)NCc3ccccc3F)nc2C1	16.5	-2.6
Cc1ccc(-c2nc3sccn3c2NC(=O)c2ccc(Cl)cc2)cc1	58.0*	-4.5
CCc1ccc(-c2cn3cc(C(=O)N4CCCN(C)CC4)ccc3n2)cc1	-6.0	-9.5
Cc1cccc(Oc2cc(N3CCOCC3)ncn2)c1	-4.7	-8.6
C(=Nc1cc(-c2ccccc2)nn1-c1ccccc1)c1cccnc1	50.0*	-0.1
Cc1nc(Nc2ccc3c(c2)OCCO3)nc(Nc2ccc3c(c2)OCCO3)c1[N+](=O)[O-]	24.4	x
Cc1nc(N=C(N)Nc2cccc(Cl)c2)[nH]c(=O)c1C	-0.1	-1.3
O=C(Nc1c2c(nn1-c1ccc(F)cc1)CSC2)c1cccs1	51.0*	-9.8
Cc1cccc(CC(=O)N2CCc3c(nc4cc(-c5ccccc5)[nH]n4c3=O)C2)c1	74.4*	-6.5

Source: PubChem BioAssay (University of Kansas High Throughput Screening Laboratory)
